Screening results from PubChem BioAssay.
HSP90 refold inh: HSP90 refolding inhibition in rabbit reticulocyte lysate | luciferase refolding luminescence, 3 h | inhibition, % at 5.6 µM | 0.91% of 290,000 active;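 active = inhibition above the screen-wide mean plus 3 SD, computed separately per campaign, cut at about 16% in these data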;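 note: 0% = DMSO wells and 100% = 60 µM geldanamycin wells; inhibitors lower the luminescence because luciferase stays unfolded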
HSF1 inh: HSF1 inhibition; NIH3T3-HGL HSE-luciferase, MG132-induced, luminescence 8 h; hits give low values; activity change, negative = inhibition, % at 7.5 µM (by protocol); 0.77% of 300,000 active;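 active = more than half of replicate wells show activity change below -50%, luminescence cut by over half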;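 note: luciferase reports HSF-1 transcriptional activity via heat shock element; 0% = median of DMSO wells and -100% = zero luminescence signal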
HSF-1 act: increases HSF-1 driven luciferase reporter signal; NIH3T3-HGL HSF-1 luciferase reporter, MG132, 8 h; 100% = twice DMSO control signal; activation, % at 9 µM; 1.7% of 300,000 active; AID 504408;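 active = mean replicate activation of at least 50% with a set share of replicates each reaching 50%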;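 note: 0% = median of the neutral control wells and 100% = twice that signal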
ARNT-TACC3 inh: disrupts binding between human ARNT and TACC3 | AlphaScreen His-ARNT PAS-B/GST-TACC3 binding, luminescence; TACC3 fragment carries E629A point mutation | inhibition, % at 9.99 µM | 0.66% of 390,000 active | AID 623870;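 active = mean inhibition of replicates at least 50% and at least half of replicates each reaching 50%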;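 note: 0% = complete ARNT plus TACC3 wells and 100% = ARNT alone without TACC3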
HIF activator: HIF pathway transcriptional activation; U2OS HRE-luciferase reporter, luminescence; normalized: DMSO 0%, desferrioxamine 100%; activation, % at 7.5 µM (by protocol); 0.32% of 300,000 active;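 active = mean activation of at least 10% of the iron chelator positive control signal, with at least half of replicates also reaching 10%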
* hit, by the source's call; ? = inconclusive; . = no result given. Rows were chosen to be rich in hits. Some 3.1% of all compounds tested hit in one or more screens of this group.

SMILES	HSP90 refold inh	HSF1 inh	HSF-1 act	ARNT-TACC3 inh	HIF activator
Cn1cc([N+](=O)[O-])c(C(=O)Nc2ccc(C(=O)N3CCCCC3)cc2)n1	4	33	?	1	-7
C/C(=N/Nc1ncc(Br)cn1)c1ccc(Br)cc1	-2	9	8	0	-38
CC(C)NC(=O)N[C@H]1CC[C@@H](CC(=O)NCCN2CCCC2)O[C@H]1CO	.	.	.	33	.
N#Cc1c(-c2ccc3c(c2)OCO3)csc1N	-1	-81*	-83	6	1
COc1cc(NC(=O)c2cc(C)nc3ccccc23)cc(OC)c1	-1	-60*	-70	3	0
COC(=O)N/N=C/c1cc(Br)ccc1O	-1	-2	-10	-9	0
O=C(N/N=C/c1cc(Br)ccc1O)C(=O)Nc1ccccc1OC(F)(F)C(F)F	2	7	4	-3	12*
C[C@@H]1CN([C@@H](C)CO)C(=O)c2cc(C3=CCCC3)cnc2O[C@@H]1CN(C)Cc1cccnc1	.	.	.	-8	.
CC(=O)N1CCn2c3ccc(C)cc3c3cccc1c32	-2	36	65*	0	5
O=S(=O)(C/C(=C/CO)S(=O)(=O)c1ccccc1)c1ccccc1	9	-77*	-79	-6	-2
O=C(C[C@@H]1C=C[C@@H](NC(=O)Nc2ccccc2)[C@H](CO)O1)NCc1ccccn1	.	.	.	2	.
Cc1ccc(C(=O)/C=C\Nc2ccc(C)c(C)c2)cc1	-3	17	56*	0	2
Cc1cc(C(=O)Cn2nc(C(=O)O)c3ccccc3c2=O)c(C)n1C1CC1	6	2	13	.	1
CCOc1cc(N2CCOCC2)c(OCC)cc1NC(=O)CCS(=O)(=O)c1ccc(Cl)cc1	0	58	75*	4	-1
CC(=O)N1CCN(C(=O)c2ccc3oc(CCCc4ccccc4)nc3c2)CC1	1	-2	-4	0	1
Cc1nnc(SCC(=O)Nc2cccc(S(=O)(=O)NC3=NCCCCC3)c2)n1Cc1ccccc1	6	-3	-4	0	0
COc1n[nH]c(C(=O)Nc2nc3ccccc3s2)c1[N+](=O)[O-]	-4	-65*	-69	3	1
O=[N+]([O-])c1cc2cccnc2c2ncccc12	-1	-21	.	.	1
Cc1ccc(N/C=C(/C#N)c2ccsc2)cc1C	3	58	101*	-1	3
CCCC1CCc2c(sc(NC(=O)c3cccs3)c2C(N)=O)C1 (stereo not given)	2	31	61*	-3	1
CCN1C(=O)CC(C(=O)NC)SC1=Nc1cc(Cl)c(O)c(Cl)c1 (stereo not given)	-2	-2	24	23*	-1
CN1C(=O)c2cc(NC(=O)NCc3ccccc3)ccc2OC[C@H]2O[C@@H](CC(=O)O)CC[C@@H]21	.	.	.	-4	.
C[C@H](CO)N1C[C@H](C)[C@@H](CN(C)Cc2ccc(Cl)c(Cl)c2)Oc2c(NC(=O)Nc3ccc(C(F)(F)F)cc3)cccc2C1=O	.	.	.	2	.
Cc1ccc(C2=NCCn3c2c2ccc(C(F)(F)F)cc2[n+]3[O-])cc1	.	-55*	-64	8	-1
c1coc(CSc2ncnc3c2oc2ccccc23)c1	-1	29	66*	-7	4
SMILES	HSP90 refold inh	HSF1 inh	HSF-1 act	ARNT-TACC3 inh	HIF activator
COCC#Cc1cnc2c(c1)C(=O)N([C@H](C)CO)C[C@@H](C)[C@@H](CN(C)Cc1ccccc1)O2	.	.	.	-4	.
CCCNC(=O)C[C@@H]1CC[C@@H]2[C@H](COC[C@H](O)CN2C(=O)Nc2ccc3c(c2)OCO3)O1	.	.	.	-5	.
O=C(NC(=S)Nc1cccc([N+](=O)[O-])c1)c1ccccc1	1	-3	1	3	4
COc1ccc(C(=O)N/N=C/c2cccc3cccnc23)cc1	8	6	5	88*	12*
Cc1ccc(O)c(-c2cc(C(F)(F)C(F)F)[nH]n2)c1	-1	50	80*	3	0
Cc1noc(C)c1NC(=O)N(C)C[C@H]1OCCCC[C@@H](C)Oc2ccc(NC(=O)c3ccncc3)cc2C(=O)N([C@H](C)CO)C[C@@H]1C	.	.	.	-8	.
CN(C)C(=O)C[C@H]1C=C[C@H](NC(=O)C2CC2)[C@@H](CO)O1	.	.	.	-5	.
COc1ccccc1/C=N/NC(=Nc1ccc(C)cc1)c1nc2ccccc2s1	10	-6	4	.	6
Cc1cccc2cc(/C=N/Nc3ccc(C(=O)O)cc3)c(Cl)nc12	7	1	-7	-7	2
Cc1cc(-c2nc(-c3ccc(C(C)(C)C)cc3)no2)no1	-5	15	22	-7	1
CCOC(=O)CSc1nnc(-c2ccccc2)c(-c2ccccc2)n1	1	-82*	-86	11	-1
Cc1ccc(C2CN=NC23CCc2ccccc2C3=O)cc1 (stereo not given)	17*	5	12	-4	1
CNC[C@@H]1Oc2ccc(NS(=O)(=O)c3c(C)noc3C)cc2C(=O)N([C@@H](C)CO)C[C@H]1C	.	.	.	-4	.
Cc1cc(C(=O)COC(=O)c2cccc(S(=O)(=O)N(C)C)c2)c(C)n1CC1CCCO1 (stereo not given)	.	.	.	1	.
C[C@@H]1CN([C@H](C)CO)C(=O)c2cc(NC(=O)C3CCCCC3)ccc2O[C@@H](C)CCCCO[C@H]1CN(C)Cc1ccc(C(F)(F)F)cc1	.	.	.	14	.
C[C@H](CO)N1C[C@H](C)[C@@H](CN(C)S(=O)(=O)c2cn(C)cn2)Oc2ncc(C3=CCCC3)cc2C1=O	.	.	.	-6	.
Cc1ccc(-c2ccc(/C=C/C(=O)c3ccccc3)o2)cc1	-2	55	76*	0	1
COC(=O)CCN1CCc2cc(N=Nc3ccc([N+](=O)[O-])cc3)ccc21	0	-63*	-58	-2	2
C[C@H](CO)N1C[C@H](C)[C@H](CN(C)S(=O)(=O)c2ccc(F)cc2)Oc2ncc(C#CC(C)(C)O)cc2C1=O	.	.	.	-12	.
O=[N+]([O-])c1cc(Cl)ccc1N1CCCC1	0	-6	10	-3	0
C[C@H](CO)N1C[C@H](C)[C@H](CN(C)S(=O)(=O)c2ccc(Cl)cc2)Oc2ccc(NC(=O)C3CC3)cc2CC1=O	.	.	.	2	.
O=C(CSc1nnc2c(n1)[nH]c1ccccc12)Nc1ccc(S(=O)(=O)Nc2ncccn2)cc1	4	-5	13	49*	-1
NC(=O)NC(=O)CC1S/C(=N/N=C2/NC(=O)CS2)NC1=O (stereo not given)	6	-4	-14	66*	0
CCCSc1cc(NCCOC(=O)CCC)c([N+](=O)[O-])c2nonc12	-6	-2	-1	-4	0
Cc1cc(=O)[nH]c(NN=Cc2cc(Br)ccc2O)n1	.	.	.	64*	.
Cc1ccc(C(=O)OCn2ncc(Cl)c(Cl)c2=O)cc1	-1	-94*	-95	-6	-3
O=C(/C(=C(\[O-])c1ccccc1)[n+]1ccc2ccccc2c1)c1ccc([N+](=O)[O-])cc1	0	-64*	-72	-2	0
